Source: PubChem BioAssay (National Center for Advancing Translational Sciences (NCATS))
D1 ag – agonists of human D1 dopamine receptor. 1% of 360,000 active. activation, % at 2 µM. P21728. HEK293 T-REx D1 cells, calcium flux, agonist mode; note: 0% is about no effect
Target sequence (P21728 whole entry, looked up): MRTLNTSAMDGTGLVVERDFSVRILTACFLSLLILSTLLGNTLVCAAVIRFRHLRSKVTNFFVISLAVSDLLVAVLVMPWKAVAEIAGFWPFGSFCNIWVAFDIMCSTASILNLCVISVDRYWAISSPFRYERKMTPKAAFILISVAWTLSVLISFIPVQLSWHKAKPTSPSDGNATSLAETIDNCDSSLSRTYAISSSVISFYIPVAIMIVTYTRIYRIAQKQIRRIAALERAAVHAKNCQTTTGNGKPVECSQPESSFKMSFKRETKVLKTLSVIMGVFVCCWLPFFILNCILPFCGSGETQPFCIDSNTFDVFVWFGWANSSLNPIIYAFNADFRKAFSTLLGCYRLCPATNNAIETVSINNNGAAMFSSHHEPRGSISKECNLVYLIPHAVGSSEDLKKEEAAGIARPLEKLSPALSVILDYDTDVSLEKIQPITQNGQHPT
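Agonism was scored from calcium flux recorded over 180 s (1 read/s) after pintool compound addition, following a 10-cycle baseline. Cells were inducible force-coupled HEK293 TREx D1, plated overnight at 30 C and loaded with no-wash calcium dye.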
TRHR ag – TRH receptor (human) agonism. TRHR cells, calcium flux fluo-8, FDSS agonist mode. activation, % at 2 µM. 0.18% of 360,000 active. P34981; note: 0% is about no effect
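Agonist-mode FDSS calcium read (Ex 480/Em 530, 1 s cycles) in 1536-well TRHR cells with fluo-8 dye, after 10-cycle baseline and 23 nL compound addition; TRH at EC20 (10 nM final) added afterwards for the enhancer phase.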
D1 antag – antagonists of human D1 dopamine receptor; P21728; HEK293 TREx D1 cells, calcium flux, dopamine EC80; stronger effect = lower value; activity change, negative = inhibition, % at 10 µM; 3.2% of 360,000 active; in the data active = activity change below about -30%; note: % is set by controls: 0 for no effect and ±100 for the full control effect
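Using tetracycline-induced force-coupled D1 Hek293 cells and a calcium dye, signals were followed for 180 s after compound, then for 180 s after EC80 dopamine, to detect inhibitors.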
D1 PAM – human D1 dopamine receptor positive modulation. HEK293 TREx D1 cells, calcium flux, dopamine EC20 potentiation. P21728. 0.036% of 360,000 active. potentiation, % at 10 µM; in the data active = potentiation above about 30%; note: 0% is about no effect
TRHR enhancer – TRH receptor (human) allosteric enhancement. P34981. TRHR cells, fluo-8 calcium fluorescence, EC20 TRH enhancement. enhancement, % at 2 µM. 0.66% of 360,000 active. AID 493056; in the data active = enhancement above about 30%; note: 0% is about no effect
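Enhancer read-out: after compound pinning and an initial kinetic agonist-mode read, an EC20 of TRH (10 nM final) was injected and fluo-8 calcium signal (Ex 480/Em 530) followed at 1 s/cycle for 100 cycles in TRHR-expressing cells.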
* hit, by the source's call; nt = no result given. A selection: hits, their analogues and other compounds. The true share with any hit is near 4.6%. Cut-off read from the data, not from the text of the source, unless noted: active = activation above about 30%; inactive = the rest.

SMILES	D1 ag	TRHR ag	D1 antag	D1 PAM	TRHR enhancer
COC(=O)COc1ccc(-c2ccccc2)cc1C=O	0	0	-2	-5	11
CC(=O)c1nc(N2C(=O)CC(Cc3ccccc3)C2=O)sc1C (stereo unspecified)	3	0	-3	-6	0
CCc1ccc(/C(C)=N/NC(=O)CNC(=O)/C=C/c2ccccc2OC)cc1	1	-2	8	0	20
Cc1nc2ccc([N+](=O)[O-])cc2c(=O)n1Cc1ccccc1Br	5	-1	-43*	-9	-2
COc1cccc(CNC(=O)c2ccc(NC(=O)N3CCCCc4ccccc43)cc2)c1OC	4	0	-59*	-8	-3
O=C(CSc1ccccc1C(=O)N1CCN(c2ccccc2)CC1)N1CCCC1	0	0	-44*	-10	3
CC[N+](C)(C)CC/C=C1/c2ccccc2Sc2ccc(Cl)cc21	0	-1	-17	-3	4
Cn1c(SCc2ccc(F)cc2)nc2ccc(C(=O)NCc3ccc(F)cc3)cc21	13	2	-32*	-3	6
COc1ccc(C(CCN2CCCCC2)c2c(OC)cc(OC)c3c(-c4ccccc4)cc(=O)oc23)cc1 (stereo unspecified)	55*	1	-43*	-10	5
CCN(Cc1cccc(OC)c1)CC1CCCN(CCc2cccc(OC)c2)C1 (stereo unspecified)	8	1	-39*	-8	3
Oc1c(Br)cc(Br)cc1-c1nc2ccccc2s1	3	-1	-30*	-1	-2
Cc1ccc2c(nc3s/c(=C/c4cccs4)c(=O)n32)c1C	2	-1	2	1	0
CCc1cccc(OCCCN2C(=O)NC(C)(C)C2=O)c1	3	2	-5	-4	-11
COc1ccc(CNC(=O)C/C(C)=N/NC(=O)c2cc(OC)cc(OC)c2)cc1	6	0	1	nt	-17
COCCNc1c(-c2ccc(O)cc2)nc2ccc(Cl)cn12	0	-1	-41*	-10	0
Cc1ccccc1CCNC(=O)Cn1ccc2cc(S(=O)(=O)N3CCCC3)ccc21	3	0	8	-6	30*
CCCCN(C(=S)NC(=O)c1ccccc1)c1c(N)n(Cc2ccccc2)c(=O)[nH]c1=O	1	0	-2	-2	3
COc1ccc(C(=O)Oc2ccc(/C=N/O)cc2)cc1	3	0	-35*	-3	7
COc1ccc(CN(C(=O)c2nsc(Cl)c2Cl)C(C(=O)NC2CCCCC2)c2ccc(OC)cc2)cc1 (stereo unspecified)	1	2	5	-4	-7
COc1ccc(Nc2c3c(nc4nncn24)CCC3)cc1Cl	3	-1	-19	-2	-3
Cc1cccc(OCC(=O)NNC(=O)c2cc3ccccc3oc2=O)c1	3	0	-4	-7	10
Cc1ccc(NS(=O)(=O)c2ccc(C)c(NC(=O)COc3ccccc3)c2)c(C)c1	-2	-1	-46*	-11	1
CC(C)(C)OC(=O)N1CCC(c2c(C(=O)N3CCN(c4ccc(Cl)cc4)CC3)cnn2-c2ccc(F)cc2F)CC1	1	-1	9	-3	4
Oc1c(C(c2ccccc2)N2CCN(c3ccccc3)CC2)sc2nc(-c3ccco3)nn12 (stereo unspecified)	1	0	nt	-1	1
NS(=O)(=O)c1ccc(NC(=O)/C=C/c2ccc(S(=O)(=O)NCc3ccco3)cc2)cc1	5	1	-43*	-5	-6
SMILES	D1 ag	TRHR ag	D1 antag	D1 PAM	TRHR enhancer
OCCC1CN(Cc2ccc3c(c2)CCO3)CCN1C1CCCC1 (stereo unspecified)	8	1	-4	1	19
C/C(=N\OCC(=O)OCC(=O)Nc1cc(S(C)(=O)=O)ccc1Cl)c1ccc2c(c1)OCO2	5	-1	-14	0	-8
COc1ccc(S(=O)(=O)N2c3ccccc3OCC2C(C)(C)C)cc1 (stereo unspecified)	4	1	-63*	-8	-4
O=C(COc1ccc(F)cc1)NNC(=O)c1cc2ccccc2oc1=O	1	0	-30*	-9	-3
CS(=O)(=O)c1cccc(C(=O)Nc2ccccc2Cc2ccccc2)c1	3	-1	-13	-6	-7
COc1ccc(C(=O)NCc2nnc(SCC(=O)N3CCc4ccccc43)n2Cc2ccccc2)cc1	3	0	-30*	-2	10
CC(C)NC(=S)N/N=C/c1cc(Br)ccc1O	15	0	-58*	-9	2
